Results published in PubChem BioAssay AID1508600 (Functional Genomics Laboratory (NCATS/FGL), 2020).
In all, about 53,000 sequences went through this assay and about 3,700 (7%) were called active.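 Rule for the calls: active = gene knockdowns whose robust z-score for IL-1 alpha signal is at least 2 or at most -2, so actives lie on both sides; inactive = the rest.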 Many of the other results were omitted from the sample, so actives are more common in it than they were.

Experiment: Components of the Cytosolic LPS Sensing Pathway: Gene Identification via Genome-wide siRNA Screen;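 note: robust z of the log signal after scaling to non-targeting control siRNA wells of the plate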
Conditions: RAW264.7 macrophages, IL-1a HTRF, actives lie on both sides, screened at 100 nM (by protocol), cells primed 5 h with Pam3CSK4 first
Summary of the method: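 Cells (RAW264.7, 1×10^4 per well) were transfected with siRNA at 100 nM and cultured 48h at 37 degrees C. Pam3CSK4 was added for 5 hours; LipidA transfection followed for 24 hour. IL-1a was then measured by HTRF.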

z-score, active:
GGUGUCCACAUUAAAUUACTT against Foxb1 2.21, GGAAUGGAGUUUGGUUUUGTT against Extl1 2.67, GGUUCUCAUACAUAAACAATT against Mri1 -2.87, GGAAACAACAACUGUCACATT against Defb40 -2.13, GGAUGAGUAUGAGAGGAAUTT against Dcp1a 2.51, GGAACUGAUUGAAAACAUCTT against Syce2 2.97, GGUUCCUACGAGUUCACUGTT against B130024G19Rik -2.76, GCCACAACUCCAGAUGCCUTT against Olfr937 -2.64, GGUCCACAAUGGCAUCAUATT against Elf4 2.13, GCGUAUUUUAUGGAUGAAATT against Nfkbiz -2.42, GGUCCAAUGGAUUUUGUUUTT against Pxdc1 2.06

z-score, inactive:
GCCUGGAAUCUCUUCAUGUTT against Pde3a 0.679, GCAUGUUUUGGUGUAUAGUTT against Arl4a -1.81, GGAAUUAAGUCAUCAGGAATT against Slc6a5 -0.763, GCACCAAGUCGUAUAAACATT against Sh3glb1 -0.391, GCUCUGCUAACUUACAUCUTT against Mtmr11 1.75, GGACAGAUCUUUGAAGCAGTT against Vps18 -1.7, GCCUCAAUUCCUCUACGCUTT against Sytl1 -1.34, CGUAGCUAUUCUGGUUGUCTT against H2-Q6 -0.616, GGAGUUCACUGUGCUGAUGTT against Ppbp -0.536, GGAAUUUUCAAGGAACAAUTT against Il1rapl2 -1.8, GGACACAUGGAAGAGGAUUTT against Rnf139 0.513, GGAAUCUACCACUUGGUUCTT against Chrdl2 -0.936, GGUUUAAUUCUUGUCUUGUTT against Pvt1 -0.928, GGAAAAUUAAUAGCACAAGTT against Acot13 0.0633, GGAUGCAUGAGAAAUGUUATT against Tbc1d14 -0.0572, GCUAAUUCCCUGGCCUCAATT against Tro -0.627, GGCAUGACUUCCACAUGAATT against Pdcd1 0.672, CCUUCCUCGUGAUUCGCUATT against Lman2l -0.461, GGCGGUGAAGUCUAAGGCATT against H1f5 1.54, CCAUAAGGUAACCUGUACATT against Serpinb1c -0.244, GACCAGAAAUUUAAGUGCUTT against Dnajc30 1.5, GGUGGUAAUUGGUGUGGCATT against Slc9b2 -0.188, GCAUCUCAAGGAUCUUCGGTT against Syngr4 -0.0821, GCAAUGCUCUAAUCCACUCTT against Npas4 0.654, GGAUGGACUCUGUUCCUGUTT against Susd2 0.956, GCAACAGUGAAAUAGCACATT against Krit1 0.179, GGAUUCUCACCAAAUACUUTT against Oprd1 0.305, GGUCACCUUAACCGAGAAGTT against Phkg1 0.19, GGAACCACUGCUUUCAAAATT against Cd36 0.83, CCUGCCUAGAUGUUUCAGCTT against Ifna13 -0.196, GGCAGUUUUUGGACUGUCCTT against Olfr556 -0.21, GGUUAGAGAUCUUUUGAAATT against St14 -0.333, GGGUGAUCUGUAGUAUUUUTT against Olfr574 -0.879, GGUAUUUUUCAUGGCUCUCTT against Olfr305 -0.0328, GCCAUUAAGGAAAUGUUCUTT against Olfr426 -0.969, GGGACAAUACCAAUUUCUCTT against Car15 -0.209, GUAAUCACCUUAAAGAUGUTT against Cebpb 1.32, GGGCCUGAAAAGACCAUCATT against Olfr124 -0.424, GGUGGAAGAGGAGAGUGAATT against Ncl -0.284, GGACAUCCAGACAAUGAGGTT against Fam13b -1.62, GGACUCAAUAAGAACCUCGTT against Papss1 -1.25, CCUUACCCUGUGUAUCUUUTT against Naa80 -0.0307, GCCUCAGUUUGAAAUUGUUTT against Tbrg1 -0.695, GGCUUGUCGUCCUGGUGUATT against Rprd2 0.219, GGAUAAUGAGCUGAACAUATT against Nek7 -0.0844, CCGACGGAUAGCUUGGAUGTT against Fgb -0.214, UCACCAUCUUGAAGAUUCGTT against Olfr486 -0.792, CCUACUAAACUCAGUCUUUTT against Kap 1.08, GGAACAGAGCCUUUCUCAGTT against Rnf183 -0.153, GGUCUACUUUUACGUCUCCTT against Nfatc4 -0.339, GCUCUAACGUAUGAUGCCATT against Nde1 0.206, GGCUAGAAUGCACAUUUUATT against Tmem65 -1.26, GCUGACCUUUGUAAGUUAUTT against Ttc17 -0.369, GGUGUUGGAUUCCAAUCCCTT against Uba5 -0.462, GGUACUAGAUGACAAAAACTT against Cfap20 0.436, CCAGGUGUAACAAAAAAGATT against Dtl 1.09, CGAAUGUCCUGGAAGCAAATT against Olfr142 -0.0904
